We go through 11 compounds from ChEMBL document CHEMBL1157539, “Thousands of chemical starting points for antimalarial lead identification” (Nature, 2010).

Format in all cases: functional
Assay [1] relates to Plasmodium falciparum. As to the kind of experiment: GSK_TCMDC: Inhibition of Plasmodium falciparum 3D7 in whole red blood cells, using parasite LDH activity as an index of growth. Test compounds present at 2uM.
The test system of assay [2] is Plasmodium falciparum. As to the kind of experiment: GSK_TCMDC: Inhibition of Plasmodium falciparum Dd2 in whole red blood cells, using parasite LDH activity as an index of growth. Test compounds present at 2uM.
The test system of another assay is HepG2. As to the kind of experiment: GSK_TCMDC: Percent inhibition of human HepG2 cell line. Test compounds present at 10uM.

Structures are written as SMILES.

As a reminder, the Inhibition is the share of the control response that was lost under treatment. Turning to `COc1ccc(NC(=O)/C=C/c2ccccc2Cl)cc1OCCN1CCC(N2CCN(C)CC2)CC1`, the values for the Inhibition with Plasmodium falciparum [1], in the assay on Plasmodium falciparum [2] and in the assay with HepG2 were 100%, 49% and 19%, respectively.
Turning to `O=C(NCC1CCC(CNCCc2ccccc2)CC1)Nc1ccc(Cl)c(Cl)c1` (stereo not drawn), the figures for the Inhibition in the assay on Plasmodium falciparum [1], in the assay on Plasmodium falciparum [2] and in the assay with HepG2 were 96%, 0% and 24%, respectively.
Consider `COc1ccc(-c2cccc(NC(=O)c3cccc(Cl)c3)c2)cc1CN1CCN(C)CC1.O=C(O)C(F)(F)F`, for which the Inhibition in the assay on Plasmodium falciparum [1] is 100%; in the assay with Plasmodium falciparum [2], 48%; in the assay with HepG2, 27%.
Take `Cc1cccc(Nc2c(-c3cc(Br)ccc3O)nc3ncccn23)c1`: the Inhibition with Plasmodium falciparum [1] is 100%; in the assay on Plasmodium falciparum [2] it was 98%; in the assay on HepG2 it was 0%.
As to `CCOc1c(CNCCCNc2nc3ccccc3[nH]2)cc(Br)cc1OC.Cl`, the Inhibition with Plasmodium falciparum [1] is listed as 99%; in the assay on Plasmodium falciparum [2], 0%; in the assay on HepG2 it was 29%.
On to `CN1CCN(CC2(Nc3nccc(NCc4ccc(Cl)cc4Cl)n3)CCCCC2)CC1`, for which the Inhibition in the assay on Plasmodium falciparum [1] came to 98%; with Plasmodium falciparum [2] it was 58%; with HepG2, 98%.
For `Br.CC1(C)NC(N)=NC(=N)N1OCCCc1c(Cl)cccc1Cl`, the results for the Inhibition in the assay with Plasmodium falciparum [1], in the assay with Plasmodium falciparum [2] and in the assay on HepG2 were 95%, 97% and 71%, respectively.
Consider `N#Cc1ccc(CN2CCC(NC(=O)c3ccc(-c4nnc(-c5cccc6ccccc56)o4)cc3)CC2)cc1`, for which the Inhibition in the assay with Plasmodium falciparum [1] is listed as 98%; in the assay with Plasmodium falciparum [2], 14%; in the assay with HepG2 it was 37%.
As for `COc1ccc(O)c(C(=O)c2cnc3c(c2)c(-c2ccc(F)cc2)c(C#N)c(=O)n3C)c1`, the figures for the Inhibition in the assay on Plasmodium falciparum [1], in the assay with Plasmodium falciparum [2] and in the assay with HepG2 were 92%, 14% and 7%, respectively.
The like results for `Cc1cnccc1/C=C/c1cccc(OCCN2CCc3ccc(S(C)(=O)=O)cc3CC2)c1` were, in that order, 93%, 80% and 9%.
On to `CC(=O)NCCNc1cc(N2CCc3ncnc(Nc4ccc(OCc5c(F)cccc5F)c(Cl)c4)c3C2)ncn1`, for which the Inhibition with Plasmodium falciparum [1] was 100%; in the assay on Plasmodium falciparum [2] it was 100%; in the assay on HepG2, 55%.
